Measurements published in PubChem BioAssay AID463173 (ICCB-Longwood Screening Facility, Harvard Medical School, 2010).
Among all 52,000 compounds or so, about 4,300 (8.3%) were called active. Rule as the data show it: active = survival mostly below about 52% (no sharp cut-off); inactive = mostly above about 56%. The list comes from a sample in which actives are over-represented; it also holds similar structures and randomly drawn compounds.

The compounds below were run on DeltatarO mutant (assay: growth inhibition of S. aureus wild type versus tarO mutant, primary screen, teichoic acid synthesis inhibitors, RN4220, OD600 (AID 463173)). Settings: OD600, 18 h, hits give low values, screened at 18.75 µg/mL (by protocol).

Row | Structure (SMILES) | survival
1 | COc1ccc(CNC(=O)c2ccc3c(c2)N(Cc2ccccc2)C(=O)c2ccccc2S3(=O)=O)cc1 | 83% (inactive)
2 | COc1ccc(NC(=O)c2ccco2)cc1NC(=O)c1ccc(OC(C)C)cc1 | 121% (inactive)
3 | CC(C)(C)OC(=O)N1CCC(c2c(C(=O)NCc3ccccc3)cnn2-c2cccc(F)c2)CC1 | 108% (inactive)
4 | Cc1cc(C)cc(Nc2sc(C(=O)c3ccccc3)c(N)c2S(=O)(=O)c2ccccc2)c1 | 101% (inactive)
5 | CCCCn1c(SCC(=O)c2ccccc2)nc2c(sc3ccccc32)c1=O | 17% (active)
6 | Cc1cc(NC(=O)C2C3C(=O)N(c4ccccc4Cl)C(C(=O)NC(C)(C)C)C34C=CC2(C)O4)no1 (configuration not stated) | 108% (inactive)
7 | COc1ccc(N2CCN(CC(O)COc3ccc(C(C)(C)C)cc3)CC2)cc1 (configuration not stated) | 84% (inactive)
8 | COc1cccc(NC(=O)CCNS(=O)(=O)c2ccc3c(c2)oc(=O)n3C)c1 | 90% (inactive)
9 | Cc1ccc(C)c(N2CCN(C(=O)c3cc(S(=O)(=O)N4CCCC4)cn3C)CC2)c1 | 64% (inactive)
10 | COc1ccc(C)cc1NC(=O)C(CCSC)NS(=O)(=O)c1ccc2c(c1)oc(=O)n2C (configuration not stated) | 95% (inactive)
11 | COc1cc(C(=O)Oc2c(Sc3ccccc3)c(C)nn2-c2ccccc2)cc(OC)c1OC | 83% (inactive)
12 | CCCC12CCC(C(=O)O)(CC1)CC2 | 83% (inactive)
13 | Cc1ccc(C)c(-c2[nH]c3c(c2-c2c(-n4cccc4)n(C)c(=O)n(C)c2=O)c(=O)n(C)c(=O)n3C)c1 | 64% (inactive)
14 | Cc1oc2ncn(C)c(=O)c2c1C(=O)Nc1ccccn1 | 102% (inactive)
15 | COc1ccc(C2CC(=O)c3cnc4c(-c5ccccc5)c(C)nn4c3C2)c(OC)c1 (configuration not stated) | 82% (inactive)
16 | CCn1c(C(=O)NCc2ccc(C)cc2)cc2sc(Cl)cc21 | 92% (inactive)
17 | O=C(N/N=C1/CSC(=O)N1Cc1cccs1)c1cccs1 | 75% (inactive)
18 | CCc1ccc(-c2cn3c(n2)sc2cc(C(=O)NC4CCCCC4)ccc23)cc1 | 87% (inactive)
19 | Cc1ccc(-c2nc(-c3cc4cccc(OCc5ccccc5F)c4oc3=O)no2)cc1 | 60% (inactive)
20 | CCOC(=O)c1c(C)[nH]c(C)c1S(=O)(=O)N1CCCC(C(=O)Nc2cc(C)ccc2C)C1 (configuration not stated) | 83% (inactive)
21 | COc1ccc(-c2oc3ncn4nc(-c5ccccc5Br)nc4c3c2-c2ccc(OC)cc2)cc1 | 77% (inactive)
22 | Cc1[nH]c2ccccc2c1SCCNC(=O)c1ccc(F)cc1 | 59% (inactive)
23 | CC(C)(C)N(Cc1ccccc1)C(=O)CSc1nnc(CNc2ccc(F)cc2)o1 | 74% (inactive)
24 | O=C(NCCO)c1nc2ccccc2s1 | 73% (inactive)
25 | COc1cc(OC)cc(C(=O)Nc2ccc3nc(N4CCC(C)CC4)cc(C)c3c2)c1 | 51% (inactive)

Row | Structure (SMILES) | survival
26 | CCn1c(=O)cc(SCC(=O)NCCc2cc(OC)ccc2OC)c2ccccc21 | 61% (inactive)
27 | O=C(NCCc1ccccc1)c1ccc2c(c1)N(Cc1c(F)cccc1Cl)C(=O)CS2 | 54% (inactive)
28 | CC(=O)OCc1cnc(C)c2oc(=O)c(C(=O)Nc3ccc(C)cc3Cl)cc12 | 128% (inactive)
29 | COC(=O)c1sc(-c2ccccc2)cc1NC(=O)Nc1ccc(Cl)cc1 | 11% (active)
30 | Cc1cccc(C(=O)Nc2nnc(S(=O)(=O)N3CCCc4ccccc43)s2)c1 | 17% (active)
31 | CCc1ccc(NC(=O)[C@H](Cc2ccccc2)N2Cc3ccccc3C2=O)cc1 | 88% (inactive)
32 | CCCCC(=O)Nc1cc(-c2cn3cccnc3n2)ccc1C | 102% (inactive)
33 | Cc1cccc(C)c1OCc1cc(=O)n2c(-c3ccccc3)csc2n1 | 19% (active)
34 | Cc1ccc(Cn2c(C(=O)O)c(CNCc3ccc(C)o3)c3ccc(C)cc32)cc1 | 52% (inactive)
35 | Cc1ccc(Cl)cc1-n1c(CCC(=O)O)ccc1-c1cccs1 | 38% (active)
36 | COc1cc(Cl)c(C)cc1Nc1c2c(nc3ccccc13)CCC2 | 70% (inactive)
37 | CCC(CC)C(=O)Nc1cc(-c2ccccc2F)nn1-c1ccccc1 | 76% (inactive)
38 | Cc1ccc(OCCSc2nc(-c3ccccc3C)nc3cc(=O)[nH]n23)cc1Cl | 106% (inactive)
39 | CCN1CCc2c(sc(NC(=O)c3ccc(S(=O)(=O)N(CCOC)CCOC)cc3)c2C(N)=O)C1 | 69% (inactive)
40 | Cc1ccc(NC(=O)c2sc3ncn(Cc4cccc(F)c4)c(=O)c3c2C)c(Br)c1 | 87% (inactive)
41 | Cc1ccc(N2CCN(S(=O)(=O)c3nnc(NC(=O)c4ccc(C(C)C)cc4)s3)CC2)cc1 | 42% (active)
42 | Cc1ccc(CNC(=O)c2cc(=O)c3cc(C)cc(C)c3o2)cc1 | 102% (inactive)
43 | CC(=O)Nc1cc(OC(C)=O)c2nonc2c1OC(C)=O | 29% (active)
44 | O=C(O)/C=C/C(=O)Nc1ccc(-c2nc3ccccc3o2)cc1 | 74% (inactive)
45 | Cc1cccc(NC(=O)CSc2ncc3c(n2)-c2ccccc2N(Cc2ccc(F)cc2)S3(=O)=O)c1C | 68% (inactive)
46 | CC(C)CC(C(N)=O)N1C(=O)c2ccccc2C1=O (configuration not stated) | 84% (inactive)
47 | Cc1ccc(-c2ccc(=O)n(CC(=O)Nc3ccc(F)c(Cl)c3)n2)cc1C | 82% (inactive)
48 | CN1CCN(C(=O)c2ccc3c(c2)N(Cc2c(F)cccc2Cl)C(=O)c2ccccc2S3)CC1 | 85% (inactive)
49 | COc1cc(CCNC(=O)c2ccc3c(c2)c(C)c(C)n3Cc2cccc(C)c2)cc(OC)c1OC | 80% (inactive)
50 | Cc1ccc2nc(-c3ccc(Cl)c(NC(=O)c4cccnc4)c3)oc2c1 | 126% (inactive)

Row | Structure (SMILES) | survival
51 | CCN(Cc1ccccc1)C(=O)CN1C(=O)COc2ccc(S(=O)(=O)N3CCOCC3)cc21 | 98% (inactive)
52 | Cc1ccc(N(C)S(=O)(=O)c2ccc3c(c2)C(C)(C)C(=O)N3C)cc1C | 80% (inactive)
53 | Cc1cccc(NC(=O)Cn2nnc(C(=O)Nc3ccc(F)c(Cl)c3)c2N)c1 | 101% (inactive)
54 | Cc1ccc(C(=O)Nc2ccc(C(=O)OCc3cc(=O)n4c5c(sc4n3)CCCC5)cc2)cc1 | 83% (inactive)
55 | COc1ccc(-c2cn3cccnc3n2)cc1NC(=O)Nc1ccc(Cl)cc1 | 84% (inactive)
56 | CCc1ccccc1N(CC)C(=O)c1cc2c(s1)-c1ccccc1OC2 | -5% (active)
57 | CCc1ccccc1NC(=O)CCc1c(C)nc2cc(-c3ccccc3)nn2c1C | 59% (inactive)
58 | COc1ccc([N+](=O)[O-])cc1NC(c1nnc(-c2ccccc2)o1)c1ccccc1F (configuration not stated) | 83% (inactive)
59 | O=C(NCCc1nc2ccccc2n1CCCOc1ccc(Cl)cc1)C1CCCCC1 | 24% (active)
60 | O=c1ccc2cc(S(=O)(=O)Nc3ccc(F)c(Cl)c3)ccc2[nH]1 | 89% (inactive)
61 | CCOc1ccc(S(=O)(=O)Nc2ccc(OC)c(Cl)c2)c2cccnc12 | 70% (inactive)
62 | COC(=O)c1c(NC(=O)CS(=O)(=O)c2ccc(C)cc2)sc2c1CCCC2 | -4% (active)
63 | CCCOc1ccc(C(=O)Nc2cc(-c3nc4ccccc4[nH]3)ccc2C)cc1 | 44% (active)
64 | O=C(Cn1ncc2c3ccccc3n(Cc3ccc(F)cc3)c2c1=O)NCCC1=CCCCC1 | 85% (inactive)
65 | Cc1ccc(C=C2C(=O)N(C)C(=O)N(C)C2=O)cc1 | 82% (inactive)
66 | Cc1ccc(SCC(=O)Nc2ccc3oc(-c4ccccc4C)nc3c2)cc1 | 50% (inactive)
67 | Cc1nc(CC(=O)Nc2cccc(C)c2C)cs1 | 39% (active)
68 | CCCCOc1ccc(C(=O)Nc2sc3c(c2C(=O)OCC)CCCCC3)cc1 | 50% (inactive)
69 | Cc1ccc(-n2nc3c(=O)n(C(C)C(=O)NCc4ccco4)nc(C)c3c2C)cc1 (configuration not stated) | 47% (active)
70 | O=C(CN1CCCC1)N1N=C(c2cccs2)CC1c1cccs1 (configuration not stated) | 86% (inactive)
71 | O=C(CN1CCN(Cc2ccccc2Cl)C1=O)NCCc1ccc(Cl)cc1 | 49% (inactive)
72 | CCOc1ccccc1N(C)C(=O)c1cc2c(s1)-c1ccccc1OC2 | -2% (active)
73 | O=C(NCCCN1CCN(c2ccc(F)cc2)CC1)Nc1ccc(Cl)cc1 | 72% (inactive)
74 | CCOc1ccc(CNCCNC(=O)c2nonc2N)cc1 | 84% (inactive)
75 | CCOc1ccc(C2C(=O)N(C3CCCCCC3)CC(=O)N2Cc2ccc(C)cc2)cc1OC (configuration not stated) | 96% (inactive)

Row | Structure (SMILES) | survival
76 | Cc1ccc(-c2nc3c(c(SCC(=O)N(C)c4ccccc4)n2)Cc2c(CO)cnc(C)c2O3)cc1 | 64% (inactive)
77 | O=C(Nc1ccc(Br)cc1)Nc1nc2c(s1)CCCCCC2 | 83% (inactive)
78 | Cc1cc(N2CCC(C)CC2)nc2ccc(NC(=O)/C=C/c3cccc(Cl)c3)cc12 | 53% (active)
79 | CCOC(=O)Cn1c(=O)c2c(nc3n2CCN3c2ccc(CC)cc2)n(C)c1=O | 79% (inactive)
80 | CCc1cccc(NC(=O)C2CCCN(S(=O)(=O)c3cccs3)C2)c1 (configuration not stated) | 80% (inactive)
81 | COc1cc2ncc(C(=O)c3ccc(C)cc3)c(N3CCCCC3)c2cc1OC | 2% (active)
82 | CCCSc1nc2sc3c(c2c(=O)n1-c1ccc(C)cc1)CCCC3 | 8% (active)
83 | Cc1cc(C)cc(OCC(=O)Nc2cccc(-c3nc4ccccc4[nH]3)c2)c1 | 31% (active)
84 | COc1cccc(OCc2cc(=O)n3c(-c4ccccc4)csc3n2)c1 | 74% (inactive)
85 | Cc1ccc(N(C)C(=O)Cn2nc(Cc3ccncc3)c3ccccc3c2=O)cc1C | 84% (inactive)
86 | CCCS(=O)(=O)c1ncc(Cl)c(C(=O)Nc2c(C(=O)c3ccccc3)oc3ccccc23)n1 | 102% (inactive)
87 | CS(=O)(=O)n1c(=O)sc2ccccc21 | 99% (inactive)
88 | Cn1c(SCC#N)nc2c(c1=O)C1(CCCCC1)Cc1ccccc1-2 | 103% (inactive)
89 | COc1ccc2nc(NC(=O)c3cc(=O)c4cc(C)c(C)cc4o3)sc2c1 | 58% (inactive)
90 | CCC(CC)c1nnc(NC(=O)CS(=O)(=O)Cc2ccccc2)s1 | 70% (inactive)
91 | COc1cccc(NC(=O)CN2CCCN(S(=O)(=O)c3ccc(Br)cc3)CC2)c1 | 58% (inactive)
92 | O=C(Nc1ccc2nc(SCCOc3ccccc3Cl)sc2c1)c1ccco1 | 14% (active)
93 | CC1CCN(C(C(=O)O)c2ccccc2)CC1 (configuration not stated) | 98% (inactive)
94 | Cc1ccc2nc(N3CCN(C(=O)C4COc5ccccc5O4)CC3)sc2c1 (configuration not stated) | 89% (inactive)
95 | Cc1sc2ncn(CC(=O)N3CCN(c4cccc(Cl)c4)CC3)c(=O)c2c1S(=O)(=O)N1CCN(c2ncccn2)CC1 | 63% (inactive)
96 | Cc1ccc(N2C(=O)CS(=O)(=O)C23C(=O)N(Cc2ccccc2F)c2ccccc23)cc1Cl (configuration not stated) | 60% (inactive)
97 | COc1ccc(C(=O)N2c3ccccc3C(C)(c3ccc(Cl)cc3)CC2(C)C)cc1 (configuration not stated) | 11% (active)
